PubChem BioAssay AID1159580 (chemical genetic matrix, 2015)
Several values for one entry are separate records, joined by “and”; a condition that tells them apart may be missing. Identical values can stand only once. In all, about 5,500 compounds went through this assay and about 2,000 (36%) were called active. Not shown: some 18% with an inconclusive outcome. Rule as the data show it: active = normalized growth mostly below about 0.91 (no sharp cut-off); inconclusive = no clear call, values can overlap the other calls; inactive = mostly above about 0.92. The list shows a part of the results.

Experiment: chemical genetic growth profiling, strain panel (AID 1159580);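 also: tested at 20 µM; growth read once vehicle control cultures reached saturation at 30 °C; 1 = growth at the plate median or of vehicle wells; lower values mean less growth of the strain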
Settings: growth OD

Measured: normalized growth

C=C1C(N)CC2CC1C2(C)C (stereo not given)
inactive: S. cerevisiae deletion strains, locus YAL021C, strain ccr4, stronger effect = lower value 1.01 | S. cerevisiae deletion strains, locus YAL026C, strain drs2, stronger effect = lower value 1.01 | S. cerevisiae deletion strains, locus YAL030W, strain snc1, stronger effect = lower value 1.01 | S. cerevisiae deletion strains, locus YBL061C, strain skt5, stronger effect = lower value 1 | S. cerevisiae deletion strains, locus YBR009C, strain hhf1, stronger effect = lower value 1.01 | S. cerevisiae deletion strains, locus YBR021W, strain FUR4, stronger effect = lower value 1 | S. cerevisiae deletion strains, locus YBR023C, strain chs3, stronger effect = lower value 0.985 | S. cerevisiae deletion strains, locus YBR171W, strain sec66, stronger effect = lower value 0.99 | S. cerevisiae deletion strains, locus YBR229C, strain ROT2, stronger effect = lower value 1.01 | S. cerevisiae deletion strains, locus YBR231C, strain swc5, stronger effect = lower value 0.999 | S. cerevisiae deletion strains, locus YBR279W, strain paf1, stronger effect = lower value 0.997 | S. cerevisiae deletion strains, locus YCL011C, strain gbp2, stronger effect = lower value 0.983 | S. cerevisiae deletion strains, locus YCL016C, strain dcc1, stronger effect = lower value 1.01 | S. cerevisiae deletion strains, locus YCL029C, strain bik1, stronger effect = lower value 1.02 | S. cerevisiae deletion strains, locus YCL069W, strain vba3, stronger effect = lower value 0.996 | S. cerevisiae deletion strains, locus YCR088W, strain abp1, stronger effect = lower value 0.989 | S. cerevisiae deletion strains, locus YDL005C, strain med2, stronger effect = lower value 0.991 | S. cerevisiae deletion strains, locus YDL035C, strain GPR1, stronger effect = lower value 0.994 | S. cerevisiae deletion strains, locus YDL040C, strain nat1, stronger effect = lower value 0.994 | S. cerevisiae deletion strains, locus YDL074C, strain BRE1, stronger effect = lower value 1.02 | S. cerevisiae deletion strains, locus YDL101C, strain DUN1, stronger effect = lower value 1.03 | S. cerevisiae deletion strains, locus YDL134C, strain PPH21, stronger effect = lower value 1.03 | S. cerevisiae deletion strains, locus YDL185W, strain tfp1, stronger effect = lower value 1.01 | S. cerevisiae deletion strains, locus YDL192W, strain arf1, stronger effect = lower value 0.996 | S. cerevisiae deletion strains, locus YDR001C, strain nth1, stronger effect = lower value 1 | S. cerevisiae deletion strains, locus YDR069C, strain doa4, stronger effect = lower value 0.98 | S. cerevisiae deletion strains, locus YDR101C, strain arx1, stronger effect = lower value 0.979 | S. cerevisiae deletion strains, locus YDR137W, strain rgp1, stronger effect = lower value 1 | S. cerevisiae deletion strains, locus YDR150W, strain NUM1, stronger effect = lower value 0.998 | S. cerevisiae deletion strains, locus YDR159W, strain sac3, stronger effect = lower value 0.975 | S. cerevisiae deletion strains, locus YDR162C, strain NBP2, stronger effect = lower value 1.01 | S. cerevisiae deletion strains, locus YDR195W, strain ref2 0.977 | S. cerevisiae deletion strains, locus YDR297W, strain sur2, stronger effect = lower value 1 | S. cerevisiae deletion strains, locus YDR318W, strain mcm21, stronger effect = lower value 1 | S. cerevisiae deletion strains, locus YDR334W, strain swr1, stronger effect = lower value 0.99 | S. cerevisiae deletion strains, locus YDR335W, strain msn5, stronger effect = lower value 0.995 | S. cerevisiae deletion strains, locus YDR388W, stronger effect = lower value 1 | S. cerevisiae deletion strains, locus YDR392W, strain spt3, stronger effect = lower value 1.01 | S. cerevisiae deletion strains, locus YDR502C, strain sam2, stronger effect = lower value 1.04 | S. cerevisiae deletion strains, locus YEL003W, strain gim4, stronger effect = lower value 0.998 | S. cerevisiae deletion strains, locus YEL037C, strain rad23, stronger effect = lower value 0.99 | S. cerevisiae deletion strains, locus YEL061C, strain CIN8 (second series), stronger effect = lower value 1.01 | S. cerevisiae deletion strains, locus YER015W, strain faa2, stronger effect = lower value 0.99 | S. cerevisiae deletion strains, locus YER016W, strain bim1, stronger effect = lower value 0.994 | S. cerevisiae deletion strains, locus YER110C, stronger effect = lower value 1.02 | S. cerevisiae deletion strains, locus YER111C, strain swi4, stronger effect = lower value 0.989 | S. cerevisiae deletion strains, locus YER155C, strain BEM2 (second series), stronger effect = lower value 1 | S. cerevisiae deletion strains, locus YER155C, strain BEM2, stronger effect = lower value 1 | S. cerevisiae deletion strains, locus YER167W, strain BCK2, stronger effect = lower value 1 | S. cerevisiae deletion strains, locus YFR010W, strain ubp6, stronger effect = lower value 1.01 | S. cerevisiae deletion strains, locus YGL078C, strain dbp3, stronger effect = lower value 1.04 | S. cerevisiae deletion strains, locus YGL086W, strain mad1, stronger effect = lower value 1 | S. cerevisiae deletion strains, locus YGL167C, strain pmr1, stronger effect = lower value 0.99 | S. cerevisiae deletion strains, locus YGL173C, strain kem1, stronger effect = lower value 0.998 | S. cerevisiae deletion strains, locus YGL227W, strain vid30, stronger effect = lower value 1 | S. cerevisiae deletion strains, locus YGL240W, strain doc1, stronger effect = lower value 0.994 | S. cerevisiae deletion strains, locus YGL248W, strain PDE1, stronger effect = lower value 1.04 | S. cerevisiae deletion strains, locus YGL253W, strain hxk2, stronger effect = lower value 1 | S. cerevisiae deletion strains, locus YGR078C, strain PAC10, stronger effect = lower value 1.04 | S. cerevisiae deletion strains, locus YGR135W, strain pre9, stronger effect = lower value 1.06 | S. cerevisiae deletion strains, locus YGR252W, strain gcn5, stronger effect = lower value 1.09 | S. cerevisiae deletion strains, locus YHR013C, strain ard1, stronger effect = lower value 1 | S. cerevisiae deletion strains, locus YHR027C, strain rpn1, stronger effect = lower value 0.996 | S. cerevisiae deletion strains, locus YHR030C, strain SLT2, stronger effect = lower value 0.996 | S. cerevisiae deletion strains, locus YHR079C, strain IRE1 (second series), stronger effect = lower value 1.01 | S. cerevisiae deletion strains, locus YHR079C, strain IRE1, stronger effect = lower value 0.994 | S. cerevisiae deletion strains, locus YHR094C, strain hxt1, stronger effect = lower value 1.02 | S. cerevisiae deletion strains, locus YHR129C, strain ARP1, stronger effect = lower value 1.01 | S. cerevisiae deletion strains, locus YHR142W, strain chs7, stronger effect = lower value 1.01 | S. cerevisiae deletion strains, locus YHR200W, strain rpn10, stronger effect = lower value 1.03 | S. cerevisiae deletion strains, locus YIL066C, strain RNR3, stronger effect = lower value 1.01 | S. cerevisiae deletion strains, locus YIL073C, strain SPO22, stronger effect = lower value 1.06 | S. cerevisiae deletion strains, locus YIL125W, strain kgd1, stronger effect = lower value 1.01 | S. cerevisiae deletion strains, locus YIR030C, strain dcg1, stronger effect = lower value 0.996 | S. cerevisiae deletion strains, locus YJL092W, strain hpr5, stronger effect = lower value 0.995 | S. cerevisiae deletion strains, locus YJL095W, strain BCK1 (second series), stronger effect = lower value 1.02 | S. cerevisiae deletion strains, locus YJL095W, strain BCK1, stronger effect = lower value 1.05 and 0.98 | S. cerevisiae deletion strains, locus YJL115W, strain asf1, stronger effect = lower value 0.99 | S. cerevisiae deletion strains, locus YJL129C, strain trk1, stronger effect = lower value 1.01 | S. cerevisiae deletion strains, locus YJL134W, strain LCB3, stronger effect = lower value 1 | S. cerevisiae deletion strains, locus YJL154C, strain vps35, stronger effect = lower value 0.998 | S. cerevisiae deletion strains, locus YJL164C, strain tpk1, stronger effect = lower value 0.997 | S. cerevisiae deletion strains, locus YJL166W, strain qcr8, stronger effect = lower value 0.997 | S. cerevisiae deletion strains, locus YJL168C, strain set2, stronger effect = lower value 1.01 | S. cerevisiae deletion strains, locus YJL187C, strain SWE1 (second series), stronger effect = lower value 1.05 | S. cerevisiae deletion strains, locus YJL187C, strain SWE1, stronger effect = lower value 0.997 | S. cerevisiae deletion strains, locus YJR066W, strain TOR1, stronger effect = lower value 0.953 | S. cerevisiae deletion strains, locus YKL009W, strain mrt4, stronger effect = lower value 0.998 | S. cerevisiae deletion strains, locus YKL068W, stronger effect = lower value 1.01 | S. cerevisiae deletion strains, locus YKL085W, strain MDH1 (second series), stronger effect = lower value 1.01 | S. cerevisiae deletion strains, locus YKL085W, strain MDH1, stronger effect = lower value 1.01 | S. cerevisiae deletion strains, locus YKL160W, strain elf1, stronger effect = lower value 0.998 | S. cerevisiae deletion strains, locus YKL190W, strain CNB1, stronger effect = lower value 1.01 | S. cerevisiae deletion strains, locus YKR001C, strain vps1, stronger effect = lower value 1.01 | S. cerevisiae deletion strains, locus YKR026C, strain gcn3, stronger effect = lower value 0.999 | S. cerevisiae deletion strains, locus YKR091W, strain srl3, stronger effect = lower value 0.996 | S. cerevisiae deletion strains, locus YLL001W, strain dnm1, stronger effect = lower value 1 | S. cerevisiae deletion strains, locus YLL026W, stronger effect = lower value 0.983 | S. cerevisiae deletion strains, locus YLL041C, strain sdh2, stronger effect = lower value 1.02 | S. cerevisiae deletion strains, locus YLR027C, strain aat2, stronger effect = lower value 0.985 | S. cerevisiae deletion strains, locus YLR039C, strain RIC1, stronger effect = lower value 1.06 | S. cerevisiae deletion strains, locus YLR058C, strain SHM2, stronger effect = lower value 1.02 | S. cerevisiae deletion strains, locus YLR102C, strain apc9, stronger effect = lower value 1 | S. cerevisiae deletion strains, locus YLR113W, strain HOG1, stronger effect = lower value 0.975 | S. cerevisiae deletion strains, locus YLR221C, strain rsa3, stronger effect = lower value 1 | S. cerevisiae deletion strains, locus YLR258W, strain gsy2, stronger effect = lower value 0.993 | S. cerevisiae deletion strains, locus YLR262C, strain YPT6 (second series), stronger effect = lower value 1.02 | S. cerevisiae deletion strains, locus YLR268W, strain sec22, stronger effect = lower value 0.992 | S. cerevisiae deletion strains, locus YLR320W, strain mms22, stronger effect = lower value 1 | S. cerevisiae deletion strains, locus YLR342W, strain FKS1, stronger effect = lower value 0.994 | S. cerevisiae deletion strains, locus YLR357W, strain rsc2, stronger effect = lower value 0.968 | S. cerevisiae deletion strains, locus YLR370C, strain arc18, stronger effect = lower value 0.986 | S. cerevisiae deletion strains, locus YLR371W, strain rom2, stronger effect = lower value 1 | S. cerevisiae deletion strains, locus YLR384C, strain iki3, stronger effect = lower value 0.999 | S. cerevisiae deletion strains, locus YLR418C, strain cdc73, stronger effect = lower value 1.05 | S. cerevisiae deletion strains, locus YML016C, strain PPZ1, stronger effect = lower value 1.01 | S. cerevisiae deletion strains, locus YML032C, strain rad52, stronger effect = lower value 1 | S. cerevisiae deletion strains, locus YML120C, strain ndi1, stronger effect = lower value 1.01 | S. cerevisiae deletion strains, locus YML124C, strain tub3, stronger effect = lower value 0.999 | S. cerevisiae deletion strains, locus YMR058W, strain fet3, stronger effect = lower value 1 | S. cerevisiae deletion strains, locus YMR078C, strain ctf18, stronger effect = lower value 1.01 | S. cerevisiae deletion strains, locus YMR125W, strain sto1, stronger effect = lower value 0.982 | S. cerevisiae deletion strains, locus YMR129W, stronger effect = lower value 1.02 | S. cerevisiae deletion strains, locus YMR205C, strain PFK2, stronger effect = lower value 0.997 | S. cerevisiae deletion strains, locus YMR223W, strain ubp8, stronger effect = lower value 1.02 | S. cerevisiae deletion strains, locus YMR231W, strain pep5, stronger effect = lower value 0.995 | S. cerevisiae deletion strains, locus YMR263W, strain SAP30, stronger effect = lower value 1.02 | S. cerevisiae deletion strains, locus YMR307W, strain GAS1, stronger effect = lower value 0.976 | S. cerevisiae deletion strains, locus YNL067W, strain RPL9B, stronger effect = lower value 1.03 | S. cerevisiae deletion strains, locus YNL071W, strain lat1, stronger effect = lower value 0.999 | S. cerevisiae deletion strains, locus YNL153C, strain GIM3, stronger effect = lower value 1.04 | S. cerevisiae deletion strains, locus YNL183C, strain NPR1, stronger effect = lower value 0.957 | S. cerevisiae deletion strains, locus YNL209W, strain ssb2, stronger effect = lower value 0.978 | S. cerevisiae deletion strains, locus YNL233W, strain BNI4, stronger effect = lower value 1.04 | S. cerevisiae deletion strains, locus YNL248C, strain rpa49, stronger effect = lower value 1.02 | S. cerevisiae deletion strains, locus YNL250W, strain rad50, stronger effect = lower value 1.03 | S. cerevisiae deletion strains, locus YNL271C, strain bni1, stronger effect = lower value 1.01 | S. cerevisiae deletion strains, locus YNL298W, strain CLA4, stronger effect = lower value 1.01 | S. cerevisiae deletion strains, locus YNL307C, strain MCK1, stronger effect = lower value 1.02 | S. cerevisiae deletion strains, locus YNL322C, strain KRE1 (second series), stronger effect = lower value 0.983 | S. cerevisiae deletion strains, locus YNR049C, strain mso1, stronger effect = lower value 0.992 | S. cerevisiae deletion strains, locus YNR052C, strain pop2, stronger effect = lower value 1.03 | S. cerevisiae deletion strains, locus YOL012C, strain htz1 1.56 | S. cerevisiae deletion strains, locus YOL147C, strain pex11, stronger effect = lower value 1.01 | S. cerevisiae deletion strains, locus YOR001W, strain rrp6, stronger effect = lower value 1.01 | S. cerevisiae deletion strains, locus YOR061W, strain CKA2, stronger effect = lower value 1.01 | S. cerevisiae deletion strains, locus YOR069W, strain VPS5, stronger effect = lower value 1.01 | S. cerevisiae deletion strains, locus YOR070C, strain gyp1, stronger effect = lower value 0.98 | S. cerevisiae deletion strains, locus YOR080W, strain dia2, stronger effect = lower value 0.998 | S. cerevisiae deletion strains, locus YOR083W, strain WHI5, stronger effect = lower value 0.994 | S. cerevisiae deletion strains, locus YOR106W, strain vam3, stronger effect = lower value 1.01 | S. cerevisiae deletion strains, locus YOR136W, strain idh2, stronger effect = lower value 1.01 | S. cerevisiae deletion strains, locus YOR144C, strain elg1, stronger effect = lower value 1 | S. cerevisiae deletion strains, locus YOR184W, strain ser1, stronger effect = lower value 0.995 | S. cerevisiae deletion strains, locus YOR231W, strain MKK1, stronger effect = lower value 0.969 | S. cerevisiae deletion strains, locus YOR265W, strain rbl2, stronger effect = lower value 0.981 | S. cerevisiae deletion strains, locus YOR270C, strain vph1, stronger effect = lower value 1.03 | S. cerevisiae deletion strains, locus YOR290C, strain snf2, stronger effect = lower value 0.994 | S. cerevisiae deletion strains, locus YOR316C, strain cot1, stronger effect = lower value 1.02 | S. cerevisiae deletion strains, locus YPL051W, strain arl3, stronger effect = lower value 0.972 | S. cerevisiae deletion strains, locus YPL078C, strain atp4, stronger effect = lower value 1 | S. cerevisiae deletion strains, locus YPL106C, strain sse1, stronger effect = lower value 0.963 | S. cerevisiae deletion strains, locus YPL240C, strain hsp82, stronger effect = lower value 0.996 | S. cerevisiae deletion strains, locus YPL256C, strain CLN2, stronger effect = lower value 1.01 | S. cerevisiae deletion strains, locus YPR119W, strain clb2, stronger effect = lower value 1 | S. cerevisiae deletion strains, locus YPR141C, strain kar3, stronger effect = lower value 0.993 | S. cerevisiae deletion strains, locus YPR163C, strain tif3, stronger effect = lower value 1.01 | S. cerevisiae deletion strains, locus YPR167C, strain met16, stronger effect = lower value 1.01 | S. cerevisiae deletion strains, strain wtn01, stronger effect = lower value 0.986 | S. cerevisiae strains, strain wild type, stronger effect = lower value 1.02
